Assay results from PubChem BioAssay.
Unmarked numbers belong to inactive results. How the calls were made is not given here.

tested on: Aerobactin synthetase IucA (Klebsiella pneumoniae hvKP1); assay: Biochemical IucA enzyme inhibition primary screen of the Spectrum library (AID 1346200); conditions: malachite green pyrophosphate, A620, at 8 µM, stronger effect = lower value;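 further: 100% = wells without compound and 0% = wells lacking enzyme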

First: CC(C)=CCc1c2c(c3occ(-c4ccc(O)c(O)c4)c(=O)c3c1O)C=CC(C)(C)O2
Second: CC(C)=CCc1c(O)cc2oc(C)cc(=O)c2c1O
The activity remaining of the first is higher: 120% for the first, 118% for the second.

First: Cc1c(NC(=O)c2cccnc2)c(=O)n(-c2ccccc2)n1C
Second: O=c1c2ccccc2oc2ccccc12
The activity remaining of the first is lower: 85.4% for the first, 117% for the second.

First: COC1CC2CCC(C)C(O)(O2)C(=O)C(=O)N2CCCCC2C(=O)OC(C(C)CC2CCC(O)C(OC)C2)CC(=O)C(C)/C=C(\C)C(O)C(OC)C(=O)C(C)CC(C)/C=C/C=C/C=C/1C (configuration not stated)
Second: CC1CCC2(OC1)OC1CC3C4CC[C@H]5C[C@@H](O)CC[C@]5(C)C4CC(=O)[C@]3(C)C1C2C (some centres not stated)
The activity remaining of the first is higher: 107% for the first, 94.1% for the second.

First: CC(C)(CO)C(O)C(=O)NCCCO (configuration not stated)
Second: CC(C)(C)NCC(O)COc1cccc2c1C[C@H](O)[C@H](O)C2 (some centres not stated)
The activity remaining of the first is higher: 118% for the first, 103% for the second.

Going from `NC(=O)c1cc[n+](CC2=C(C(=O)O)N3C(=O)C(NC(=O)C(c4ccccc4)S(=O)(=O)[O-])C3SC2)cc1` (configuration not stated) to `CC1(C)S[C@@H]2[C@H](NC(=O)C(C(=O)O)c3ccccc3)C(=O)N2[C@H]1C(=O)O` (some centres not stated), the activity remaining falls from 117% to 114%.

First: COc1cc(S(C)=O)ccc1-c1nc2ncccc2[nH]1 (configuration not stated)
Second: CCCOc1ccc2nc(NC(=O)OC)[nH]c2c1
The activity remaining of the first is higher: 108% for the first, 98.2% for the second.

First: CCCCCCc1ccc(O)cc1O
Second: CCN(CC)C(=O)c1cccc(C)c1
The activity remaining of the first is higher: 124% for the first, 112% for the second.

Compared with `CCn1cc(C(=O)O)c(=O)c2cc(F)c(N3CCNCC3)nc21`, `COC(=O)C1[C@H]2C[C@H]3c4[nH]c5ccccc5c4CCN3C[C@@H]2CC[C@@H]1O` (some centres not stated) is higher in activity remaining: 91.3% for the first, 112% for the second.

Compared with `C[C@@H]1CC2C3C[C@H](F)C4=CC(=O)C=C[C@]4(C)[C@@]3(F)[C@@H](O)C[C@]2(C)[C@@]1(O)C(=O)COC(=O)C(C)(C)C` (some centres not stated), `CC(=O)O[C@@H]1CC2C(C)(C)[C@H](O)C=C[C@]2(C)C2CC[C@@]3(C)[C@H](c4ccoc4)OC(=O)C4OC43[C@@]21C` (some centres not stated) is higher in activity remaining: 98.9% for the first, 107% for the second.

Compared with `c1coc(CNc2ncnc3nc[nH]c23)c1`, `CC(=O)N[C@@H](Cc1c[nH]c2ccccc12)C(N)=O` is higher in activity remaining: 116% for the first, 122% for the second.

First: CC(CCC(=O)O)[C@H]1CCC2C3CC[C@@H]4C[C@H](O)CC[C@]4(C)C3C[C@H](O)[C@@]21C (some centres not stated)
Second: CC(C)CCCC(C)[C@H]1CCC2C3CC=C4CC(=O)CC[C@]4(C)C3CC[C@@]21C (some centres not stated)
The activity remaining of the first is higher: 116% for the first, 113% for the second.

Compared with `CCC[C@H](N[C@@H](C)C(=O)N1[C@H](C(=O)O)C[C@@H]2CCCC[C@@H]21)C(=O)OCC`, `CCN(CC)CCOC(=O)C(c1ccccc1)C1CCCCC1` (configuration not stated) is lower in activity remaining: 121% for the first, 111% for the second.

First: S=c1[nH]c2ccccc2s1
Second: O=C1NS(=O)(=O)c2ccccc21
The activity remaining of the first is lower: 99.3% for the first, 102% for the second.

Going from `C=C(C)[C@H]1COc2cc3oc(=O)ccc3cc2O1` to `C[n+]1c2cc(N)ccc2cc2ccc(N)cc21`, the activity remaining falls from 118% to 111%.

Going from `Cc1ncc([N+](=O)[O-])n1CCO` to `CO/N=C(\C(=O)NC1C(=O)N2C(C(=O)OCOC(=O)C(C)(C)C)=C(/C=C\c3scnc3C)CSC12)c1csc(N)n1` (configuration not stated), the activity remaining rises from 75.6% to 120%.

Compared with `COC(=O)C1=CO[C@@H](C)[C@@H]2CN3CC[C@@]4(C(=O)Nc5ccccc54)[C@H]3CC12` (some centres not stated), `CC(=O)O[C@@H]1CC(=O)[C@@]2(C)C(CC(=O)[C@]3(C)C2CC[C@@]2(C)[C@H](c4ccoc4)OC(=O)C4OC423)C1(C)C` (some centres not stated) is lower in activity remaining: 101% for the first, 92.3% for the second.

First: NS(=O)(=O)c1cc2c(cc1C(F)(F)F)NC(Cc1ccccc1)NS2(=O)=O (configuration not stated)
Second: COc1ccc(C(Cl)=C(c2ccc(OC)cc2)c2ccc(OC)cc2)cc1
The activity remaining of the first is lower: 98.7% for the first, 117% for the second.

Going from `CC(=O)OC/C=C(\C)CC/C=C(\C)CC/C=C(\C)CC/C=C(\C)CC/C=C(\C)CC/C=C(\C)CC/C=C(\C)CC/C=C(\C)CCC=C(C)C` to `COC(=O)C[C@H]1C2(C)CC34OC5(C)O[C@@]6([C@H](OC)C(OC(=O)C(C)C)[C@]7(C)C(/C(=C(/OC)C(C)C)C(=O)O[C@H]7c7ccoc7)[C@@]6(O5)[C@H](OC)[C@@]3(OC)C2OC(C)=O)[C@]14C` (some centres not stated), the activity remaining falls from 120% to 119%.

For `FC(F)(F)COCC(F)(F)F`, the activity remaining was 120%.
